Test results as given in PubChem BioAssay (EPA / NIEHS).
Records with an inconclusive call do not appear. The source made the active and inactive calls. The calls were made as follows: active = hit-call score of the fitted dose curve at least 0.9, where 1 is the maximum; inconclusive = response in the unintended direction; inactive = score below 0.9.

What was measured:
[1] = target: rat Gamma-Aminobutyric Acid Type A Receptor, Non-Selective (GABAR-NonSelective), Gabra1 (gene 29705) (UniProt P62813); assay: NVS_LGIC_rGABAR_NonSelective: NovaScreen (NVS) Ligand-Gated Ion Channel Assay for rat Gamma-Aminobutyric Acid Type A Receptor, Non-Selective (GABAR-NonSelective) (AID 2283326)
Outline: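 Compounds were first screened in duplicate at 25 uM, with actives run as singleton concentration series (max 50 uM). Binding of a radioligand to rat whole-brain GABA-A preparation was measured by filtration and scintillation counting after 1 h, DMSO baseline.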

[2] = target: bovine Gamma-Aminobutyric Acid Type A Receptor Agonist (GABAR Agonist), GABRA1 (gene 780973) (UniProt P08219); assay: NVS_LGIC_bGABAR_Agonist: NovaScreen (NVS) Ligand-Gated Ion Channel Assay for bovine Gamma-Aminobutyric Acid Type A Receptor Agonist (GABAR Agonist) (AID 2283338)
Outline: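 Radioligand binding to bovine cerebellar membranes in agonist format, read by filter-based scintillation counting after 1 h. Primary screen in duplicate at 25 uM, with actives followed in concentration series. Gain of signal versus DMSO.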

[3] = target: Estrogen receptor (Homo sapiens) (UniProt P03372); assay: OT_ER_ERaERa_1440: Odyssey Thera (OT) 24-hour HEK293T Protein-Complementation Assay for Estrogen Receptor-alpha/-alpha Homodimer (AID 2283349);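 also: hits raise fluorescence above DMSO for agonists and antagonists alike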
Outline: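 Stably transfected HEK293T; ERα LBD homodimer PCA. 24 h dosing, fluorescence intensity read, gain-of-signal vs DMSO.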

[4] = target: Estrogen receptor (Homo sapiens) (UniProt P03372); assay: OT_ER_ERaERa_0480: Odyssey Thera (OT) 8-hour HEK293T Protein-Complementation Assay for Estrogen Receptor-alpha/-alpha Homodimer (AID 2283351);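 also: rise in fluorescence from reassembled reporter fragments on ERα LBD homodimer in nucleus or whole cell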
Outline: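 Cells were treated for 8 hours, then imaged on a laser scanning plate cytometer. Complementation of reporter fragments fused to the human ERα ligand-binding domain (residues 310-547) in HEK293T gave fluorescence, and gain of signal over vehicle was fitted.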

[5] = target: T1, Estrogen receptor (Homo sapiens) + Estrogen receptor beta (Homo sapiens) (UniProt P03372+Q92731); assay: OT_ER_ERaERb_0480: Odyssey Thera (OT) 8-hour HEK293T Protein-Complementation Assay for Estrogen Receptor-alpha/-beta Heterodimer (AID 2283352)
Outline: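 Fluorescence intensity readout from a protein-fragment complementation reporter in HEK293T; ER-alpha/ER-beta LBD heterodimer. Dosing 8 h. Gain-of-signal fit relative to DMSO negative control; laser scanning cytometry of whole-well cell population.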

[6] = target: T1, Estrogen receptor (Homo sapiens) + Estrogen receptor beta (Homo sapiens); assay: OT_ER_ERaERb_1440: Odyssey Thera (OT) 24-hour HEK293T Protein-Complementation Assay for Estrogen Receptor-alpha/-beta Homodimer (AID 2283356);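 also: heteromer of ER alpha and ER beta binding domains; hits raise reporter fluorescence and both agonists and antagonists give an increase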
Outline: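 Readout: mean fluorescence intensity in nucleus (agonists) or nucleus plus cytoplasm (antagonists), read by laser scanning cytometer after 24 h compound exposure of HEK293T cells carrying ERα/ERβ LBD fragment-complementation constructs; DMSO baseline.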

[7] = target: Estrogen receptor beta (Homo sapiens) (UniProt Q92731); assay: OT_ER_ERbERb_0480: Odyssey Thera (OT) 8-hour HEK293T Protein-Complementation Assay for Estrogen Receptor-beta/-beta Homodimer (AID 2283357);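 also: active means signal gain over DMSO baseline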
Outline: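 Fluorescence gain from complemented reporter fragments on ER-beta LBD homodimer in HEK293T was quantified against DMSO controls after 8 h treatment, fixation in 4% formaldehyde and Draq5 staining.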

[8] = target: human Opioid Receptor Mu (Opiate Mu), OPRM1 (gene 4988) (UniProt P35372); assay: NVS_GPCR_hOpiate_mu: NovaScreen (NVS) G Protein-Coupled Receptor Assay for human Opioid Receptor Mu (Opiate Mu) (AID 2283290);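 also: hits lower bound tracer signal versus DMSO meaning displacement of the ligand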
Outline: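 Cell-free radioligand binding to membranes from CHO cells expressing the receptor; bound tracer measured by filter-based scintillation counting 2.5 hours after dosing. Loss of signal versus DMSO baseline reflects displacement; primary screen at 25 uM in duplicate, actives followed up in concentration series.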

[9] = target: human Peripheral-type Benzodiazepine Receptor (PBR), TSPO (gene 706) (UniProt P30536); assay: NVS_MP_hPBR: NovaScreen (NVS) Membrane Protein Assay for human Peripheral-type Benzodiazepine Receptor (PBR) (AID 2283331);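 also: hits reduce radioligand binding relative to DMSO baseline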
Outline: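 Using human colon-derived membranes, this one-endpoint binding test reads radioligand loss by scintillation after 1 h. Screening started at 25 uM in duplicate, with positive and negative controls on every plate, and actives moved to dose series.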

[10] = target: rat Peripheral-type Benzodiazepine Receptor (PBR), Tspo (gene 24230) (UniProt P16257); assay: NVS_MP_rPBR: NovaScreen (NVS) Membrane Protein Assay for rat Peripheral-type Benzodiazepine Receptor (PBR) (AID 2283335)
Outline: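 Competitive displacement of specific radioligand from rat kidney membrane PBR, read by filtration and scintillation after 1 h. Compounds first tested at 25 uM in duplicate, then in concentration series; signal loss relative to DMSO.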

[11] = target: rat Thyrotropin Releasing Hormone Receptor (TRH), Trhr (gene 25570) (UniProt Q01717); assay: NVS_GPCR_rTRH: NovaScreen (NVS) G Protein-Coupled Receptor Assay for rat Thyrotropin Releasing Hormone Receptor (TRH) (AID 2283329);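 also: hit means lower bound tracer signal versus DMSO baseline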
Outline: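 Cell-free radioligand binding on rat forebrain membranes; bound tracer measured by filter-based scintillation counting 4 hours after dosing. Loss of signal versus DMSO baseline indicates displacement; primary screen at 25 uM in duplicate, actives then run in concentration series.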

[12] = target: bovine Estrogen Receptor (ER), ESR1 (gene 407238) (UniProt P49884); assay: NVS_NR_bER: NovaScreen (NVS) Nuclear Receptor Binding Assay for bovine Estrogen Receptor (ER) (AID 2283345);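 also: actives lower the bound radioligand count which means they displace the ER ligand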
Outline: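 Cell-free radioligand binding with receptor from bovine uterine membranes, read by scintillation counting 18 h after dosing. Loss of specific binding was scored against DMSO; primary screen at 25 uM in duplicate, actives then run as concentration series.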

[13] = target: chimpanzee Androgen Receptor (AR), AR (gene 747460) (UniProt O97775); assay: NVS_NR_cAR: NovaScreen (NVS) Nuclear Receptor Binding Assay for chimpanzee Androgen Receptor (AR) (AID 2283346);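 also: radioligand displacement from AR measured by scintillation counting in a cell-free assay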
Outline: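 Cell-free radioligand displacement using receptor protein extracted from Sf9/Sf21 cells; bound radioligand measured by scintillation counting 72 hours after chemical dosing. Loss of signal versus DMSO baseline indicates binding; primary screen single-concentration in duplicate at 25 uM, actives followed in concentration series.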

[14] = target: Estrogen receptor (Homo sapiens) (UniProt P03372); assay: NVS_NR_hER: NovaScreen (NVS) Nuclear Receptor Binding Assay for human Estrogen Receptor (ER) (AID 2283348)
Outline: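 Radiodetection of ligand displacement in a lysate-based, cell-free format using MCF7 extracts, read at 18 hours. Duplicate 25 uM primary testing, then concentration series for actives.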

[15] = target: rat Neonicotinoid receptor (NNR), Chrna7 (gene 25302) (UniProt Q05941); assay: NVS_LGIC_rNNR_BungSens: NovaScreen (NVS) Ligand-Gated Ion Channel Assay for rat Neonicotinoid receptor (NNR) (AID 2283315)
Outline: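 Rat cortical membrane preparation incubated 2.5 h with tritiated or iodinated radioligand and test chemical. Bound radioactivity was filtered and counted by scintillation, and displacement was analysed against DMSO.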

[16] = target: Sodium channel protein type 1 subunit alpha (Rattus norvegicus) (UniProt P04774); assay: NVS_IC_rNaCh_site2: NovaScreen (NVS) Ion Channel Assay for rat Sodium Channel, Site 2 (NaCh) (AID 2283322);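 also: hit means loss of radioligand binding signal relative to DMSO so AC50 marks displacement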
Outline: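 Initial duplicate single-point testing at 25 uM, followed by concentration-response runs for actives. Binding of radioligand to rat forebrain membranes quantified after 1 h via filter-based radiodetection.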

[17] = target: Androgen Receptor/SRC-1 Co-activator, AR (gene 367) (UniProt P10275); assay: OT_AR_ARSRC1_0480: Odyssey Thera (OT) 8-hour HEK293T Protein-Complementation Assay for Androgen Receptor/SRC-1 Co-activator (AID 2283354);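 also: hits raise the complementation signal above DMSO so AC50 marks enhancers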
Outline: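 After 8 h dosing, stably expressing HEK293T cells with split-Venus AR/SRC-1 fusions were imaged (488, 635nm). The 488nm N/C ratio per image gave the endpoint, analysed in the positive direction against DMSO.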

[18] = target: Retinoic acid receptor alpha (Homo sapiens) (UniProt P10276); assay: NVS_NR_hRAR_Antagonist: NovaScreen (NVS) Nuclear Receptor Binding Assay for human Retinoic Acid Alpha Receptor Antagonism (RAR) (AID 2283358)
Outline: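 Chemicals were first tested in duplicate at 25 uM, then actives in concentration series, in a cell-free TR-FRET antagonist binding format. Measurements were taken 2 hours after dosing and loss of signal was evaluated against DMSO controls.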

[19] = target: rat Mineralocorticoid Receptor (MR), Nr3c2 (gene 25672) (UniProt P22199); assay: NVS_NR_rMR: NovaScreen (NVS) Nuclear Receptor Binding Assay for rat Mineralocorticoid Receptor (MR) (AID 2283355)
Outline: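 Single-concentration duplicate screen (25 uM) of radioligand binding in adrenalectomized rat brain supernatant; scintillation detection 24 h after dosing. Positive and negative controls ran on each plate, and confirmed actives went to concentration-response.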

Chain of bovine Estrogen Receptor (ER), ESR1 (gene 407238) (P49884 whole entry, looked up): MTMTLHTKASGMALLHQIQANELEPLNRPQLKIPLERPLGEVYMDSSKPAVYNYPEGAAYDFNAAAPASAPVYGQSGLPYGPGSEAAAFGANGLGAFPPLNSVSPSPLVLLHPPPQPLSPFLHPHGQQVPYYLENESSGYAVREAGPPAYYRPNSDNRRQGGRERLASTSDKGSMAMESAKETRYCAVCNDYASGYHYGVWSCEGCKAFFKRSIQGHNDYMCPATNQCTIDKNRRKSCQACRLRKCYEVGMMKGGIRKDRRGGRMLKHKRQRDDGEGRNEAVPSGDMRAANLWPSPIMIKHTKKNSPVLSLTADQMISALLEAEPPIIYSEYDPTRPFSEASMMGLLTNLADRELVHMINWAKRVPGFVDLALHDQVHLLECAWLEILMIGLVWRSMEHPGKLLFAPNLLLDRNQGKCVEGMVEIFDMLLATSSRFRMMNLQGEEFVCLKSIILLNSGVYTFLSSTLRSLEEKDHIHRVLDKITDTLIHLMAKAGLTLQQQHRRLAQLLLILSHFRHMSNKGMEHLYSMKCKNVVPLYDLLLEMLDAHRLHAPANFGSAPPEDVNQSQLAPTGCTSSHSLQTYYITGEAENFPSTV
Chain of Estrogen receptor beta (Homo sapiens) (Q92731 whole entry, looked up, the tested form may be a part): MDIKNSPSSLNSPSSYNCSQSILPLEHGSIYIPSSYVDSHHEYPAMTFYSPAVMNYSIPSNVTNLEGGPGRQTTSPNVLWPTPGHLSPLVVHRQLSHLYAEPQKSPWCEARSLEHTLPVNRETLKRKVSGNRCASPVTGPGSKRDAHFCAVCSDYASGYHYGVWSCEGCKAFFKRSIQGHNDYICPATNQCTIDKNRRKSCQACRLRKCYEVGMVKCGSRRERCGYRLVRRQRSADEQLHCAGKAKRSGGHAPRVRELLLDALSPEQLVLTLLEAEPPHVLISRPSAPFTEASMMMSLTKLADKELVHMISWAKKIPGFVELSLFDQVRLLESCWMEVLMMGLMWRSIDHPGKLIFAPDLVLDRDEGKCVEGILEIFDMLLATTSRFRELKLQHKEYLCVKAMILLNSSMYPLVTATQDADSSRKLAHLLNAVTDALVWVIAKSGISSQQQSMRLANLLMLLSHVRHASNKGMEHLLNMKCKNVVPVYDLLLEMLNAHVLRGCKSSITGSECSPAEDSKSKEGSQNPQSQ
Chain of Estrogen receptor (Homo sapiens) (P03372 whole entry, looked up, the tested form may be a part): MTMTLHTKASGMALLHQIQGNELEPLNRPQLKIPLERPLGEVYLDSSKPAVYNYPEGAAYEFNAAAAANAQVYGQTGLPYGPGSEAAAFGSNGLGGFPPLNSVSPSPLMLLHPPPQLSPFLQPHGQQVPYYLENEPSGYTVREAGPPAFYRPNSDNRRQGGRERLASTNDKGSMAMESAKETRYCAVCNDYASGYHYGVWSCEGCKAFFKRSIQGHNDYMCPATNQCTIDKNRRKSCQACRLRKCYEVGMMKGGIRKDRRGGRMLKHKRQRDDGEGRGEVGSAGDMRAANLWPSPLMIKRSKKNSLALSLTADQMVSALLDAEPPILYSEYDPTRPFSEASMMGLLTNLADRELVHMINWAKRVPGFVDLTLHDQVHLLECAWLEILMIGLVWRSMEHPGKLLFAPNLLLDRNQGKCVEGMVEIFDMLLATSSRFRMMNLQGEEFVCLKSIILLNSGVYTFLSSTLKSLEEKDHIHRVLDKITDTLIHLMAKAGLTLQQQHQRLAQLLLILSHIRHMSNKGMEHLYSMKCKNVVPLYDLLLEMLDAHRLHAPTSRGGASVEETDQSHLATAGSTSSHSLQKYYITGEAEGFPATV
T1 sequence (P03372 whole entry, looked up, the tested form may be a part): as above
T1 sequence (Q92731 whole entry, looked up, the tested form may be a part): as the sequence (Q92731 whole entry, looked up, the tested form may be a part) above
Chain of Retinoic acid receptor alpha (Homo sapiens) (P10276 whole entry, looked up): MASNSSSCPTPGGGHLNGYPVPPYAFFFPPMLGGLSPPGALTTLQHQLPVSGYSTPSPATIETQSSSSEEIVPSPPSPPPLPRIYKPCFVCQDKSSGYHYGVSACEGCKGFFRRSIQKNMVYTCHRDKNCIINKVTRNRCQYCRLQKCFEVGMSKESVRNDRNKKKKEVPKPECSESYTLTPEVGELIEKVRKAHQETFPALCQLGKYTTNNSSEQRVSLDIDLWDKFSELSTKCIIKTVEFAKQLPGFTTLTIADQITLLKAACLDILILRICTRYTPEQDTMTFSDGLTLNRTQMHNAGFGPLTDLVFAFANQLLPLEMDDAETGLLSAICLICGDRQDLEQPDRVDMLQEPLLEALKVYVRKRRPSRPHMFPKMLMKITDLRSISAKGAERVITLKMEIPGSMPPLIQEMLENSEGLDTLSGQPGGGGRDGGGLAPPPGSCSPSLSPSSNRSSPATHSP
Chain of chimpanzee Androgen Receptor (AR), AR (gene 747460) (O97775 whole entry, looked up): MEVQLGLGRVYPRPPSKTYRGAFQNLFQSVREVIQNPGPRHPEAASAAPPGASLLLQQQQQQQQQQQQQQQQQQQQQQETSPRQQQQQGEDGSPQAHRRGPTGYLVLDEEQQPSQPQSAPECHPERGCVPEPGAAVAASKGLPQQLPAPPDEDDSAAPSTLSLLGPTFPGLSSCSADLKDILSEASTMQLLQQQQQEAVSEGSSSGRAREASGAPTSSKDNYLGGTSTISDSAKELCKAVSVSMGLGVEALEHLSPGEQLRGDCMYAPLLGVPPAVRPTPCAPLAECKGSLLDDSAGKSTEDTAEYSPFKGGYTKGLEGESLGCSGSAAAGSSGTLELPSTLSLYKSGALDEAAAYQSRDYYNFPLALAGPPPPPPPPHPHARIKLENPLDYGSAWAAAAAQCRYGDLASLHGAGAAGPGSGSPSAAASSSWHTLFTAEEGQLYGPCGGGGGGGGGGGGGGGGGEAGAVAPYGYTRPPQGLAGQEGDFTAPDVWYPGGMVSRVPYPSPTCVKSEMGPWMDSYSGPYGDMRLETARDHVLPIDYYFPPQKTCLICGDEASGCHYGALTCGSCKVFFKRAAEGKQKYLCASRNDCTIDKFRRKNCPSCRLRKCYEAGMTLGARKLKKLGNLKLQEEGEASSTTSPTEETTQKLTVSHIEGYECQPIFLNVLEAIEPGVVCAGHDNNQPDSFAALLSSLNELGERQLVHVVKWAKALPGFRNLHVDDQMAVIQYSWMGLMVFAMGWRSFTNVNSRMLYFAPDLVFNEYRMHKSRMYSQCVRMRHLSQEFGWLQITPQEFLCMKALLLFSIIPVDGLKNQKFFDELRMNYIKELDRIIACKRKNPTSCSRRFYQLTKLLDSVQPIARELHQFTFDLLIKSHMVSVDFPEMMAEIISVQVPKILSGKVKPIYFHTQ
Chain of rat Peripheral-type Benzodiazepine Receptor (PBR), Tspo (gene 24230) (P16257 whole entry, looked up): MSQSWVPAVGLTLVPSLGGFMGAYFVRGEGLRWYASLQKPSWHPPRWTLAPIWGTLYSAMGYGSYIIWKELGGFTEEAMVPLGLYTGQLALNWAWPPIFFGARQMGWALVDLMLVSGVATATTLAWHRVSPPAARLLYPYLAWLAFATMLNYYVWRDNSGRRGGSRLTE
Chain of rat Thyrotropin Releasing Hormone Receptor (TRH), Trhr (gene 25570) (Q01717 whole entry, looked up): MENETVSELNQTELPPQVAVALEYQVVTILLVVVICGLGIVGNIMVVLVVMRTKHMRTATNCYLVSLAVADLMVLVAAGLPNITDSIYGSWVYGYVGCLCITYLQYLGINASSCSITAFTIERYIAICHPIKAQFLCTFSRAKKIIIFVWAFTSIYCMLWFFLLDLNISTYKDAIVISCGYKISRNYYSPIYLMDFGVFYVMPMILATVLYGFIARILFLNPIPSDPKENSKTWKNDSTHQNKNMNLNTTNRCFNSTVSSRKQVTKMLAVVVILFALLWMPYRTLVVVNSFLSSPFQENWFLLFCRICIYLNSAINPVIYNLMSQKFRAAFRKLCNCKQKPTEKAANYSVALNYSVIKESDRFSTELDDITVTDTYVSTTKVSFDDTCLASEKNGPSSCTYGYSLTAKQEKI
Chain of human Peripheral-type Benzodiazepine Receptor (PBR), TSPO (gene 706) (P30536 whole entry, looked up): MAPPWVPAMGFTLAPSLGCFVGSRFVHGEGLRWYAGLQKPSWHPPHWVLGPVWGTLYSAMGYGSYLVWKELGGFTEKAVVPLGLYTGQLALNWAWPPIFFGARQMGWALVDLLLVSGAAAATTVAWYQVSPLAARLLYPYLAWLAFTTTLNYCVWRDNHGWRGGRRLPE

C1CNCCN1
AC50 [1]: 3.59 µM (active) | AC50 [2]: 25 µM (active) | outcome [3]: inactive | outcome [4]: inactive | outcome [5]: inactive | outcome [6]: inactive | outcome [7]: inactive

CC/C=C\C/C=C\C/C=C\CCCCCCCC(=O)OC
AC50 [8]: 16.1 µM (active) | AC50 [9]: 7.69 µM (active) | AC50 [10]: 13.3 µM (active)

CCCCNC(=S)NCCCC
outcome [11]: inactive | outcome [9]: inactive | AC50 [10]: 5.23 µM (active) | outcome [3]: inactive | outcome [4]: inactive | outcome [5]: inactive | outcome [6]: inactive | outcome [7]: inactive

O=C(OCc1ccccc1)c1ccc(O)cc1
outcome [11]: inactive | AC50 [9]: 6.36 µM (active) | AC50 [10]: 3.77 µM (active) | AC50 [12]: 1.18 µM (active) | AC50 [13]: 25 µM (active) | AC50 [14]: 212 nM (active) | AC50 [3]: 37.3 µM (active) | AC50 [4]: 18.9 µM (active) | AC50 [5]: 4.92 µM (active) | AC50 [6]: 33.6 µM (active) | AC50 [7]: 3.98 µM (active)

CC(C)(C)NC(=O)[C@H]1CC[C@H]2[C@@H]3CC[C@H]4NC(=O)C=C[C@]4(C)[C@H]3CC[C@]12C
outcome [11]: inactive | outcome [12]: inactive | outcome [13]: inactive | AC50 [3]: 75 µM (active) | outcome [4]: inactive

CC(C)[N+](C)(CCOC(=O)C1c2ccccc2Oc2ccccc21)C(C)C
AC50 [15]: 9.05 µM (active) | AC50 [16]: 10.1 µM (active)

CC1=CP(=O)(c2ccccc2)CC1 (stereo not drawn)
outcome [15]: inactive

CC(=O)OC1CCCCC1C(C)(C)C (stereo not drawn)
outcome [11]: inactive | outcome [3]: inactive | outcome [4]: inactive | outcome [5]: inactive | outcome [17]: inactive | outcome [6]: inactive | outcome [7]: inactive

CC(CCC(=O)O)(c1ccc(O)cc1)c1ccc(O)cc1
outcome [11]: inactive | AC50 [12]: 12.2 µM (active) | AC50 [14]: 4340 nM (active) | AC50 [3]: 55.5 µM (active) | outcome [4]: inactive | AC50 [5]: 39.1 µM (active) | AC50 [6]: 60.1 µM (active) | AC50 [7]: 31.8 µM (active)

C=Cc1cccc(C)c1
outcome [16]: inactive

CCCCCCCCCC[N+](C)(CCCCCCCCCC)CCC[Si](OC)(OC)OC
outcome [11]: inactive | outcome [12]: inactive | outcome [14]: inactive | outcome [3]: inactive | outcome [4]: inactive | AC50 [6]: 11.8 µM (active) | outcome [18]: inactive

Cc1ccc([N+](=O)[O-])cc1N
AC50 [1]: 13.8 µM (active) | AC50 [13]: 20.8 µM (active) | outcome [3]: inactive | outcome [4]: inactive | outcome [5]: inactive | outcome [6]: inactive

CCCCCCC=O
outcome [11]: inactive | outcome [3]: inactive | outcome [4]: inactive

N#Cc1ccc(C(c2ccc(C#N)cc2)n2cncn2)cc1
outcome [17]: inactive

Oc1ccc(/C=C/c2cc(O)cc(O)c2)cc1
outcome [19]: inactive

CCCCC/C=C\C/C=C\CCCCCCCC(=O)O
outcome [18]: inactive

O=c1c(O)c(-c2ccc(O)cc2O)oc2cc(O)cc(O)c12
AC50 [18]: 6.95 µM (active)

CCCCCCCCCCCC(=O)N(C)CC(=O)O
outcome [14]: inactive | outcome [3]: inactive | outcome [4]: inactive | outcome [6]: inactive | outcome [7]: inactive
